The record followed here is PubChem BioAssay (Tox21).

Structures are written as SMILES. Records with an inconclusive call do not appear. Values without a mark were called inactive. Active and inactive are the calls of the source. Calls follow the shape of the dose curve; as a rule, active = well fitted cell-killing curve with a large enough effect in the repeat runs; inconclusive = weak or mixed curves, or effect the other way; inactive = flat fitted curve, though single readings scatter.
% is scaled to controls: 0 for no effect and ±100 for the full control effect; potency is read from the fitted curve at half-maximal effect.

This experiment can be described thus: Nuclear factor erythroid 2-related factor 2/antioxidant responsive element (Nrf2/ARE) small molecule agonists: qHTS cell viability counter screen in human keratinocytes (AID 1919968). Also: nearly all actives have a fitted effect of over 55% in size. The note with it: KeratinoSens HaCaT ARE cells viability, CellTiter-Fluor, 24 h; series mostly up to 92.4 µM; activity change, negative = cytotoxicity: at the top concentration. The source says: U.S. Tox21 Program National Center for Advancing Translational Sciences [NCATS] Division of Preclinical Innovation [DPI] U.S. Environmental Protection Agency [EPA] National Institutes of Environmental Health Sciences [NIEHS] National Toxicology Program [NTP] U.S. Food and Drug Administration [FDA] Tox21 Assay Overview: Oxidative stress has been implicated in the pathogenesis of a variety of diseases ranging from cancer to neurodegeneration. The antioxidant response element (ARE) signaling pathway plays an important role in the amelioration of oxidative stress. The KeratinoSens (Givaudan, Switzerland) is an in vitro test method which quantifies luciferase induction as a measure of activation of Keap1-Nrf2-antioxidationt/electrophile response element (ARE) dependant pathway in HaCaT human keratinocytes stably transfected with a selectable plasmid. The KeratinoSens assay is a cell-based assay with a reporter cell line to detect potential skin sensitizers by their ability to induce the Nrf2/ARE-response. The activation of the report gene under culture conditions can be detected by ONE-Glo Luciferase Assay System (Promega, Madison, WI). This cell line has been used to screen the Tox21 10K compound library to identify agonists that induce oxidative stress. The cytotoxicity of the Tox21 compound library against the KS-ARE cell line was tested in parallel by measuring the cell viability using CellTiter- Fluor assay system (Promega, Madison, WI) in the same wells.
Tox21 Assay Protocol Summary: HaCaT derived cell line KeratinoSens were dispensed at 1,500 cells/5uL/well in 1536-well white wall/solid bottom plates using a Multidrop Combi (ThermoFisher Scientific, Waltham, MA) dispenser. After the assay plates were incubated at 37 C/5% CO2 for 5 h, 23 nL of compounds dissolved in DMSO, positive controls or DMSO only was transferred to the assay plate by a pintool workstation (Kalypsys, San Diego, CA). The plates were incubated at 37 C/5% CO2 for 23 h, followed by addition of 1uL/well of CellTiter-Fluor reagent into the assay plates using a Flying Reagent Dispenser (Aurora Discovery, San Diego, CA) for cell viability readout that measures cytotoxicity. After 1 h incubation at 37 C/5% CO2 the fluorescence intensity was measured using a ViewLux (PerkinElmer, Shelton, CT) plate reader.
Turning to `[Cl][Hg][c]1ccccc1`, the Potency is 2730 nM (active). Take `CCCC[P+](CC)(CCCC)CCCC` (tested in a mixture with another compound): the “activity change, negative = cytotoxicity” value was -0.396%. On the same count and under the same terms, the value for `CC(=O)c1ccc(-c2ccccc2)cc1` was -2.55%; that for `CNC(=O)Oc1ccc(N(C)C)c(C)c1` was -6.91%.

For the compound `CN(C)C(=S)[S-].CN(C)C(=S)[S-].[Cu+2]`, the Potency is 297 nM (active). With `CC(C)C(Nc1ccc(C(F)(F)F)cc1Cl)C(=O)OC(C#N)c1cccc(Oc2ccccc2)c1` (stereo not given), the “activity change, negative = cytotoxicity” value was 15.9%. As to `O=C(Cl)c1ccc(Cl)cc1`, the “activity change, negative = cytotoxicity” value is 5.62%. As for `CC(=O)OC1(c2ccccc2)CCN(CCc2ccccc2)CC1`, the “activity change, negative = cytotoxicity” value was -15.5%. The same measure, in the same setting: with `CCOP(=O)(O)C(N)=O` the figure was 7.02%; with `NNCCO`, 0.887%; with `Cc1nnc(-c2ccccc2)c(=O)n1N`, 1.16%. On the same count and under the same terms, the value for `N#CC(Br)(Br)C(N)=O` was 2.99%; that for `CC(C)CBr` was -10%. On to `COc1nn(CSP(=S)(OC)OC)c(=O)s1`, for which the “activity change, negative = cytotoxicity” value was -3.23%. As to `N#CCc1ccc(Cl)cc1`, the “activity change, negative = cytotoxicity” value is -1.65%. Turning to `CO/C=C(/C(=O)OC)c1ccccc1Oc1cc(Oc2ccccc2C#N)ncn1`, the Potency is 6110 nM (active). Regarding `C[C@]12CC[C@H]3[C@@H](CCC4=CC(=O)CC[C@@]43C)[C@@H]1CC[C@@H]2O`, the “activity change, negative = cytotoxicity” value is -0.13%. Still for that read-out and setting: with `C=CC(=O)OCCCCO` the figure was -9.54%; with `CC(C)N(C(=O)SC/C(Cl)=C/Cl)C(C)C`, 5.63%. On the same count and under the same terms, the value for `O=C1OC(c2ccc(O)c(S(=O)(=O)O)c2)(c2ccc(O)c(S(=O)(=O)O)c2)c2c(Br)c(Br)c(Br)c(Br)c21` was 1.76% [at 42.5 µM]; that for `COC(=O)N(C(=O)N1COC2(C(=O)OC)Cc3cc(Cl)ccc3C2=N1)c1ccc(OC(F)(F)F)cc1` (stereo not given) was 13.8% [at 42.5 µM]. The same measure, in the same setting: the value for `Cc1nc2ccccc2c(=O)n1-c1ccccc1Cl` was -0.208%; that for `C=CCOC(=O)c1ccccc1N` was -4.51%; that for `Oc1cccc(Cl)c1` was -2.99%. Regarding `CCN(CC)C(C)C(=O)c1ccccc1` (stereo not given), the “activity change, negative = cytotoxicity” value is -1.1% [at 42.5 µM]. Take `CC(C)(C)C(O)C(Oc1ccc(Cl)cc1)n1cncn1` (stereo not given): the “activity change, negative = cytotoxicity” value is 5.16%. As for `CCC(OC(C)=O)C(CC(C)NC)(c1ccccc1)c1ccccc1` (stereo not given), the Potency was 54900 nM (active). Regarding `Oc1cccc(Cl)c1Cl`, the “activity change, negative = cytotoxicity” value was -0.459%. On the same count and under the same terms, the value for `CC(Cc1ccc2c(c1)OCO2)NO` (stereo not given) was 0.249%; that for `c1cc[c]([Sb]([c]2ccccc2)[c]2ccccc2)cc1` was -18.6%. For `C[C@H](CN1CCOCC1)C(C(=O)N1CCCC1)(c1ccccc1)c1ccccc1`, the “activity change, negative = cytotoxicity” value was 0.473%.

Consider `Oc1ccc(I)cc1`, for which the “activity change, negative = cytotoxicity” value was -9.12%.

As to `CC(Cc1ccccc1)NCCn1cnc2c1c(=O)n(C)c(=O)n2C` (stereo not given), the “activity change, negative = cytotoxicity” value is -2.13%. Same read-out and setting: with `O=C(CBr)OCc1ccccc1` the figure was -0.987%; with `CN(C)CCN(C)C`, -0.263%; with `CCN(CC)c1nc(C)cc(OP(=S)(OC)OC)n1`, 5.42%. On to `Oc1cccc(-c2ccccc2)c1`, for which the “activity change, negative = cytotoxicity” value was 0.804%. For the compound `C=C(C)C(=O)[O][Sn]([CH2]CCC)([CH2]CCC)[CH2]CCC`, the Potency was 306 nM (active). In the case of `O=C(Cc1ccccc1)OCc1ccccc1`, the “activity change, negative = cytotoxicity” value is 0.597%. On the same count and under the same terms, with `NC(=O)CS(=O)C(c1ccccc1)c1ccccc1` (stereo not given) the figure was -2.03% [at 42.5 µM].
